In the supplement of paper PMC3334620:
In all, about 33,000 sequences were measured (“E-score (-0.5 to 0.5)”: median about -0.054, highest 2% from about 0.39 on). The entries come from a sample that favours the highest values as a whole.

target: Ylr278c (UniProt Q05854); assay: PBM E-score (8-mer binding enrichment) (E-score (-0.5 to 0.5)); higher = stronger / more preferred TF binding; conditions: protein concentration: 200 nM; construct: GST-DNA-binding domain
Method: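 Universal 'all 10-mer' protein binding microarrays (Agilent AMADID 015681) probed with GST-tagged S. cerevisiae TFs (full-length or DBD) made by in vitro transcription/translation (PURExpress), about 100-200 nM. Bound TF was detected with fluorescent anti-GST. Each ungapped 8-mer (which stands for itself and its reverse complement) is scored by the PBM enrichment score (E-score), a modified Wilcoxon-Mann-Whitney statistic from -0.5 to +0.5, computed with the Universal PBM Analysis Suite. Scale: above 0.35 generally sequence-specific binding.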

Chain of UniProt Q05854 (Q05854 whole entry, the tested form may be a part): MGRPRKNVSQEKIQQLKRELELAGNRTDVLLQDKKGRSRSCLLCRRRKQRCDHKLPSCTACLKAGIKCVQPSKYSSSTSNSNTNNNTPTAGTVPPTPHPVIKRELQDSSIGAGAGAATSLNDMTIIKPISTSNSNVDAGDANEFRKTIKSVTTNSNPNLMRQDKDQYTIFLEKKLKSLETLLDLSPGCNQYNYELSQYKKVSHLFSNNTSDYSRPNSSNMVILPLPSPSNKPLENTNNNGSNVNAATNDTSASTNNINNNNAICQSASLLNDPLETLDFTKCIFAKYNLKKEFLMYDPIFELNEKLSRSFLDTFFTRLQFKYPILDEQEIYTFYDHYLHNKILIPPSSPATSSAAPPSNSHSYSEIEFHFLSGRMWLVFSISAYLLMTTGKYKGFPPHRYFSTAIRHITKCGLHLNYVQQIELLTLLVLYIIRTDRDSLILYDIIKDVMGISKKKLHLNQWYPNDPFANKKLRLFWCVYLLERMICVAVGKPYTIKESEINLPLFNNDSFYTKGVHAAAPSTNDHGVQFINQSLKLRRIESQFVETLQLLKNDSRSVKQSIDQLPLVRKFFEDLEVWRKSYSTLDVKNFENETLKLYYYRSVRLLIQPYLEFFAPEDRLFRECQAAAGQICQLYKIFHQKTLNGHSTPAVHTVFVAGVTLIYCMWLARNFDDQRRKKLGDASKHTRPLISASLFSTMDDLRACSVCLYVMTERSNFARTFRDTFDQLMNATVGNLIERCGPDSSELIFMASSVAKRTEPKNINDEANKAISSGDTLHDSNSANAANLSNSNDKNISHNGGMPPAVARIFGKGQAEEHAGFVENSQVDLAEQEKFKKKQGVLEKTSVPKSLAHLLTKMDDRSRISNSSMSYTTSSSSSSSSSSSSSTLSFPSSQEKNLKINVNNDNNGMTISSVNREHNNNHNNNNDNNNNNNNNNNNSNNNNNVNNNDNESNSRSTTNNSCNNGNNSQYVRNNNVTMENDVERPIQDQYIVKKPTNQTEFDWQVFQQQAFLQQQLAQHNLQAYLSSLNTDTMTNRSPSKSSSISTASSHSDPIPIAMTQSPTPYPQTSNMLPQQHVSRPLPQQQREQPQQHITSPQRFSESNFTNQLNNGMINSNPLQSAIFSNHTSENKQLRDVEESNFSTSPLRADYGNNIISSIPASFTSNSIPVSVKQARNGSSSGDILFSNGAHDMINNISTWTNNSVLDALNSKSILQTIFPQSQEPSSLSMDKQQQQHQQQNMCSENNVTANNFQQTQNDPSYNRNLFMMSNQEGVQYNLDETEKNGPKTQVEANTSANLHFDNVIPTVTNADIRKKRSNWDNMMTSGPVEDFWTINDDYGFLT

Row | Sequence | PBM E-score
1 | GAATTGCC | 0.182
2 | CTCCGAGA | 0.452
3 | ATTGCTCC | 0.256
4 | CTAGCAGA | -0.195
5 | CCCCCGGC | 0.254
6 | CAACTGCA | -0.174
7 | CGGCCTTA | 0.352
8 | AAGGTCAA | -0.195
9 | CAGAGTAG | -0.16
10 | CGCCGGCG | 0.463
11 | AGGGGATG | -0.112
12 | AGGTCCGG | 0.418
13 | CTGCGGCC | 0.2
14 | CGGGAACA | 0.192
15 | ACGCCGAC | 0.343
16 | CCGGATAG | 0.347
17 | CATGCCGA | 0.217
18 | ATACGCTC | 0.00427
19 | CATCCGCA | 0.191
20 | GGAGCAGA | 0.109
21 | CATAGGAC | -0.146
22 | ACTGATGC | -0.0244
23 | AAGGCCGC | 0.188
24 | CACCGGCA | 0.328
25 | AGAAGGAT | -0.269

Row | Sequence | PBM E-score
26 | CACACCGG | 0.283
27 | AGGCGGCG | 0.193
28 | ATGTCCGA | 0.455
29 | TCCGCGAA | 0.343
30 | ATCCAGTA | -0.111
31 | ACGGAGTG | 0.401
32 | ATCGGACA | 0.419
33 | GGTGTGAC | -0.172
34 | GCGATTCC | 0.237
35 | ATCCCCGC | 0.393
36 | CGGCGGAG | 0.461
37 | GGGACTTA | -0.0692
38 | AAACCCAA | 0.0205
39 | TCTCCTCA | -0.147
40 | GACTTTAA | -0.0643
41 | ACCGGAGG | 0.441
42 | GCTCCGAC | 0.374
43 | TCCCCCGA | 0.263
44 | CCGCCCGC | 0.349
45 | CGACTTAG | -0.168
46 | ATGGAGTC | 0.0654
47 | ATCCGCAC | 0.299
48 | CGGGTGAG | 0.167
49 | TCGGAGCA | 0.455
50 | ACTCCTGC | 0.165

Row | Sequence | PBM E-score
51 | CTCTCCAA | 0.0897
52 | AAGCGAAG | -0.0624
53 | CGGAGAGA | 0.402
54 | CTTCCGAC | 0.273
55 | CTTCCGGC | 0.371
56 | AATTTGAG | -0.15
57 | AGGCGGAC | 0.386
58 | AAAATCGA | -0.177
59 | CCCTAGTC | -0.368
60 | CCACCGAA | -0.0526
61 | CGTCGTTC | 0.137
62 | AACCGGAG | 0.48
63 | CATCAGTA | -0.233
64 | GGAACTCC | 0.393
65 | GCTCAGGA | -0.173
66 | AGTCGGCG | 0.215
67 | ACCTCCGT | 0.383
68 | GTTTAGGA | -0.122
69 | CTAGATAG | -0.28
70 | AATGGAAT | 0.0961
71 | CAGGGGGC | -0.125
72 | AGGAAATA | 0.0859
73 | GCACCGTA | 0.0145
74 | CTCGGAGA | 0.449
75 | CTGGATTC | -0.00018

Row | Sequence | PBM E-score
76 | CGACTCCC | 0.0244
77 | ACTTGACG | -0.135
78 | TCGGGTCA | 0.232
79 | GCAACACC | 0.113
80 | ACGCGGAC | 0.342
81 | ACCTAAGC | 0.0293
82 | CCTCCGAA | 0.441
83 | ATCGGTGG | 0.13
84 | AGGCCGGC | 0.342
85 | TCTCCTAA | -0.144
86 | GACCTCAA | -0.226
87 | CCCCCGGG | 0.296
88 | AACCGGGC | 0.0679
89 | CGGACCAC | 0.293
90 | ACGGGACC | 0.0315
91 | CGTGAACG | -0.0842
92 | CGTTCGCC | 0.145
93 | AATCCGGC | 0.425
94 | ACACCCCC | -0.133
95 | ATGGAGTG | -0.0888
96 | CGAATGGA | -0.121
97 | CTTGGAGA | -0.0088
98 | GCCCGGTA | 0.26
99 | AGTAAGTG | -0.128
100 | GACCCAGC | -0.272

Row | Sequence | PBM E-score
101 | CGCCGGCC | 0.367
102 | ATCACGGA | 0.365
103 | CCATAGGG | -0.154
104 | CAATGGTG | -0.248
105 | CTCTGCTA | -0.128
106 | AATCCTAT | 0.181
107 | GTATGCGA | -0.0635
108 | GCCGGGAC | 0.255
109 | CGGGAGAC | 0.302
110 | TGGACTAA | -0.188
111 | CGGAGGTC | 0.443
112 | AGCTCGGA | 0.322
113 | ACTGCTCT | -0.15
114 | GGGAGAAA | 0.0906
115 | ATTCGCTA | -0.0743
116 | CGCGCGGA | 0.398
117 | TGCTCCCA | -0.175
118 | GGAAGTAC | 0.253
119 | AAACAGCA | 0.0669
120 | TCTCCGAA | 0.455
121 | ATGCTTCC | -0.0282
122 | ATTGTCCC | 0.0603
123 | TCGGCGAA | 0.372
124 | ATACTCCC | 0.243
125 | ACGGAACC | 0.213

Row | Sequence | PBM E-score
126 | ACGCCGGA | 0.432
127 | CGACACTA | 0.102
128 | TCGGAAAA | 0.426
129 | GTTCCGTA | 0.264
130 | AATCTTGA | -0.172
131 | CCACGGAG | 0.418
132 | AGATCCGC | 0.37
133 | CACTGGCC | -0.0953
134 | CGAATGTC | 0.101
135 | AATCCGGG | 0.417
136 | AGGCGCCG | 0.206
137 | CTTGACAC | -0.193
138 | GGACCGGA | 0.442
139 | CCTATCCG | 0.114
140 | AAAATCCG | 0.451
141 | ATAAGTTG | -0.0479
142 | CCGGAGGC | 0.433
143 | AATCCGTG | 0.26
144 | CCCGGCGG | 0.396
145 | GCGCGGAA | 0.387
146 | ACCGAAGA | 0.183
147 | CGCTCGGA | 0.408
148 | AAAATTAT | 0.214
149 | GGATGGGA | 0.0151
150 | TCAGAGCA | -0.282

Row | Sequence | PBM E-score
151 | GATCTGGC | 0.0483
152 | CAGGATCG | 0.00336
153 | CAGAGAAG | -0.15
154 | CGGAGGCC | 0.42
155 | CAACTCCC | 0.154
156 | GGCGGAAA | 0.328
157 | GACAGGGC | -0.0701
158 | ATCGGGGG | 0.209
159 | ACCTCATA | -0.101
160 | CCGGGGCG | 0.42
161 | AATGCTTC | 0.0555
162 | CGGACGGA | 0.397
163 | TACTCCAA | -0.243
164 | GGCAGCGA | 0.0771
165 | ACGCCGCT | 0.224
166 | ATATGCAA | -0.0841
167 | CCCGGCCG | 0.354
168 | GACAAGCC | -0.0446
169 | AAGGAAGC | -0.162
170 | CCCCCGAC | 0.228
171 | CCCTCGGA | 0.394
172 | CGGAGCTA | 0.42
